{"source": "PubChem BioAssay (NCI)", "note": "Compounds without any hit were thinned out: in the full panel of roughly 83,000, 20% have a hit.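 Single-concentration screen, 48 h exposure, 96-well plates. Endpoint: percent growth. Below 10 = active.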 Unmarked numbers belong to inactive results. Active and inactive are the calls of the source."}
{"system": "CAKI-1 renal", "test": "NCI-60 one-dose screen, 48 h (100 = growth as untreated, 0 = no growth, -100 = all killed)", "settings": "10 µM unless noted", "protocol": "Growth inhibition of the CAKI-1 human tumor cell line is measured as a screen for anti-cancer activity. Cells are grown in 96 well plates and exposed to the test compound for 48 hours. Compounds are tested at a single concentration, which is 10^-5 M for most compounds. The reported endpoint is percent growth (GI% or GIPRCNT), where numbers from 0 - 100% represent growth inhibition, and numbers from -100% - 0 represent cell death. For example, a value of 40 represents 60% growth inhibition. A value of 0 means no net growth occurred over the course of the experiment. A value of -40 indicates 40% of cells at the beginning of the experiment died by the end of the experiment. A value of -100 means all cells are dead at the end of the experiment.\nNCI-60 Human Tumor Cell Lines Screen was performed using the standard one-dose NCI protocol, which is described in more detail at https://dtp.cancer.gov/discovery_development/nci-60/default.htm.\nCompounds with GIPRCNT values below 10 were considered active. Activity score was based on GIPRCNT using the following formula: […]\nScore is 0 for GIPRCNT values of 100 or above, 50 for GIPRCNT values of 0, and 100 for GIPRCNT values of -100."}
{"molecule": "O=C1CCC(N2C(=O)c3cccc(NCCOCCOCCNC(=O)c4cc5c(o4)C(=O)c4ccccc4C5=O)c3C2=O)C(=O)N1", "note": "(stereo not given)", "growth": "22%"}
{"molecule": "COc1ccc2nc(-n3nc(C)cc3C)c(-n3nc(C)cc3C)nc2c1", "growth": "93.4%"}
{"molecule": "CCCCc1ccc(NC(=O)C(F)(F)F)cc1", "growth": "105%"}
{"molecule": "O=C1C(N2CCOCC2)=Cc2cccc3cccc1c23", "growth": "108%"}
{"molecule": "O=S(=O)(Nc1ccccc1Cl)c1ccc(-c2cnc(C3CC3)o2)cc1", "growth": "38.1%"}
{"molecule": "O=c1[nH]c(-c2ccncc2)nc2sc3c(c12)CCCCCC3", "growth": "67.8%"}
{"molecule": "C=CC(=O)N1CC2(CC(n3nc(-c4ccc(Oc5ccccc5)cc4)c4c(N)ncnc43)C2)C1", "growth": "8.28% (active)"}
{"molecule": "N#Cc1c(O)c2c(c(O)c1C#N)C(=O)c1ccccc1C2=O", "growth": "85.7%"}
{"molecule": "COc1ccc(C2SC(C)C(=O)N2CCc2cccs2)cc1OC", "note": "(stereo not given)", "growth": "73.2%"}
{"molecule": "Nc1cc2[nH]c(=O)c3ccccc3c2cc1Br", "growth": "54.3%"}
{"molecule": "Cc1c(C(=O)Nc2nc(-c3ccccc3)cs2)nnn1-c1ccccc1Br", "growth": "33.7% [50 µM]"}
{"molecule": "O=C(N/N=C/c1ccc(OC(F)F)c(OC2CCCC2)c1)c1cnn2c1NC(c1ccccc1)C2", "note": "(stereo not given)", "growth": "62.6%"}
{"molecule": "CCC(C)Oc1cc(/C=N/NC(=O)c2cnn3c2NC(c2ccccc2)C3)ccc1OC", "note": "(stereo not given)", "growth": "35.9%"}
{"molecule": "CCOC(=O)c1c(-c2cc(OC)c(OC)c(OC)c2)csc1N", "growth": "68.1%"}
{"molecule": "C[C@@H](Oc1cc(-c2cnn(C3CC4(CCCNC4)C3)c2)cnc1N)c1c(Cl)ccc(F)c1Cl", "note": "(stereo not given in full)", "growth": "56.6%"}
{"molecule": "O=c1[nH]c(=S)[nH]c(=O)n1Cc1cccc2ccccc12", "growth": "86.9%"}
{"molecule": "Cc1cc(C)c(S(=O)O)c(C)c1", "growth": "99%"}
{"molecule": "O=C(Nc1ccccc1O)c1ccc(NS(=O)(=O)c2cccc3cccnc23)cc1", "growth": "44.7%"}
{"molecule": "Cc1c(C(=O)Nc2nc(-c3ccccc3)cs2)nnn1-c1cccc2ccccc12", "growth": "35.8% [50 µM]"}
{"molecule": "CCOC(=O)c1sc(NC(=O)CN2CCC(Cc3ccccc3)CC2)nc1C", "growth": "99.4%"}
{"molecule": "FC(F)(F)c1ccc2c(c1)n1cnnc1c1nncn21", "growth": "97%"}
{"molecule": "COc1ccc(-c2csc3c2-n2cccc2C3=O)cc1O", "growth": "43.1%"}
{"molecule": "O=C1CC2c3cc(-c4cc5ccccc5o4)ccc3CCN2C(=O)N1c1ccccc1", "note": "(stereo not given)", "growth": "80.8%"}
{"molecule": "CCC(C)[C@H]1O[C@]2(CC[C@@H]1C)C[C@@H]1C[C@@H](C/C=C(\\C)[C@@H](OC3C[C@H](OC)C(O[C@H]4C[C@H](OC)[C@@H](O)[C@H](C)O4)[C@H](C)O3)[C@@H](C)/C=C/C=C3\\CO[C@@H]4[C@H](O)C(C)=C[C@@H](C(=O)O1)[C@]34O)O2", "note": "(stereo not given in full)", "growth": "-15.1% (active)"}
{"molecule": "Cn1c2c(cc(S(=O)(=O)c3ccccc3)c1=O)CCc1c-2cnn1-c1ccccc1Cl", "growth": "54.7%"}
{"molecule": "COc1ccc(Cn2c(Br)c3c(c2-c2cc(OC)c(OC)c(OC)c2)CCc2sc(N)nc2-3)cc1", "growth": "44.7%"}
{"molecule": "COc1cccc2c(=O)c3c(sc12)c(NCCN(C)C)nc1ccccc13", "growth": "26.2%"}
{"molecule": "CCOC(=O)c1[nH]c2cc(Cl)ccc2c1[C@@H](C(=O)NC(C)(C)C)N(CC)C(=O)CCCCC#Cc1cccc2c1CN(C1CCC(=O)NC1=O)C2=O", "note": "(stereo not given in full)", "growth": "7.95% (active)"}
{"molecule": "O=C1/C(=C/c2ccc(F)cc2)CN(Cc2cn(CCNc3ccnc4cc(Cl)ccc34)nn2)C/C1=C\\c1ccc(F)cc1", "growth": "1.43% (active)"}
{"molecule": "CCOC(=O)C(CC(c1ccccc1)N1CCCCC1)[N+](=O)[O-]", "note": "(stereo not given)", "growth": "103%"}
{"molecule": "COc1ccc(/C=N/OCC(O)CN2CCC(O)CC2)cc1OC1CCCC1", "note": "(stereo not given)", "growth": "95.4%"}
{"molecule": "O=c1c2cc(F)ccc2oc2c(NCCNCCO)nc3ccccc3c12", "growth": "30.2%"}
{"molecule": "N#C/C(=C\\c1ccc[nH]1)c1cc2ccccc2[nH]1", "growth": "52.4%"}
{"molecule": "Cc1ccc(-c2c3c(N)c4c(nc3nc3c2c(C)nn3-c2ccccc2)CCCC4)cc1", "growth": "93.2%"}
{"molecule": "COc1cccc(-c2ccc3c(c2)C2CCN(Cc4ccccc4)C3C2)c1", "note": "(stereo not given)", "growth": "78.4%"}
{"molecule": "CC(C)(C)CC(C)(C)N(CSc1ccc(Cl)cc1)CSc1ccc(Cl)cc1", "growth": "24.9%"}
{"molecule": "Cc1cc(=O)oc2c1ccc1oc(C(=O)c3ccccc3)c(C)c12", "growth": "77.1%"}
{"molecule": "CN(C)C(=S)SCN1C(=O)c2ccc([N+](=O)[O-])cc2S1(=O)=O", "growth": "96%"}
{"molecule": "Nc1nc(N)c(C=Nc2ccc(Br)cc2)c(Nc2ccc(Br)cc2)n1", "growth": "69.2%"}
{"molecule": "Cn1cc(C(=O)NCCC(=N)N)cc1NC(=O)CN=C(N)N", "growth": "99.1%"}
